The results in this text go back to PubChem BioAssay (NCI).

“And” between values parts separate entries of the source, which are not always exact repeats. Equal values may be shown once. This is part of a sample that, as a whole, favours compounds with a hit. Of some 83,000 tested, about 20% had one in any assay.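 Results are percent growth after 48 hours of single-concentration exposure. 100 means growth as in untreated cells, lower positive values show inhibition; negative values down to -100 show cell death.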 The source made the active and inactive calls. How the source made its calls: active means growth percent below 10; inactive means the rest.

The subject of the test is MDA-MB-468 breast. The test is described as follows: NCI-60 one-dose screen, 48 h (100 = growth as untreated, 0 = no growth, -100 = all killed). As to conditions: 10 µM unless noted.
Take `Nc1ccc(F)c(Cl)c1F`: the growth is 92.5% (inactive).
In the case of `Cc1cc(N)c2ccccc2[n+]1CCCCCCCCCC[n+]1c(C)cc(N)c2ccccc21` it was -55.7% (active).
Consider `COc1cc2c(cc1-c1c(C)noc1C)ncc1nc(C3CCCC3)n([C@H](C)COC(F)F)c12`, for which the growth was 32.7% (inactive).
For the compound `CCOC(=O)N/N=C\C(C)=N\NC(=O)OCC`, the growth was 114% (inactive).
In the case of `COc1ccc(OC)c(CCn2cncc2-c2c[nH]c3cc(Br)ccc23)c1` it was -5.69% (active).
Take `CCOC(=O)c1c(O)cc(-c2ccccc2)cc1-c1sc(N(C)Cc2ccccc2)nc1Cl`: the growth is 111% (inactive).
For the compound `COC1(OC)C2(Cl)C=C(c3ccccc3)C1(Cl)C(Cl)=C2Cl` (stereo not given), the growth is 108% (inactive).
Regarding `CCOC(=O)CSc1nc2sc3c(c2c(=O)n1-c1ccccc1)CCCCC3`, the growth was 122% (inactive).
`COc1ccc(/C=N/NC(=O)c2cnn3c2NC(c2ccccc2)C3)cc1OC1CCCC1` (stereo not given): the growth was 91.1% (inactive).
Take `CN1CCN(Cc2ccc(NC(=O)c3cncc(C#Cc4c(N)ncc5c(F)cccc45)c3)cc2C(F)(F)F)CC1`: the growth was -82% (active).
Turning to `COc1cccc(/C=C/C(=O)c2c(C)nc3ccccc3c2/C=C/c2ccccc2)c1OC`, the growth was 43.3% (inactive).
For the compound `COc1ccc(OC)c(NC2=C(SCCc3ccccc3)C(=O)c3ccccc3C2=O)c1`, the growth was 65.7% (inactive).
In the case of `Cc1cccc(Oc2ccc(Nc3ncnc4ccc(NC(=O)CNCCO)cc34)cc2Cl)c1`, the growth was -21.9% (active).
For `Cc1ccc2nc(NC(=O)CSc3nc(-c4ccccc4)c(C#N)c4nnnn34)sc2c1`, the growth is 107% (inactive).
`CNCCNc1nc2ccccc2c2c(=O)c3cc(F)ccc3sc12`: the growth was 51.6% (inactive).
As for `O=C1c2ccccc2-c2nnc(-c3ccc(Br)cc3)cc21`, the growth was 20.3% (inactive).
In the case of `O=C1Nc2ccccc2/C1=C/c1ccc(COCC2CO2)n1-c1ccc(O)cc1` (stereo not given) it was 95.9% (inactive); in that of `Cc1nn(-c2ccccc2)c2ncnc(N/N=C/c3ccccc3)c12`, 84.3% (inactive); in that of `COC(=O)C[Se]C(=O)Cc1c(C)n(C(=O)c2ccc(Cl)cc2)c2ccc(OC)cc12`, -18.4% (active).
As for `Cc1ccccc1CNc1c2ccccc2nc2ccccc12`, the figure is 5.84% (active); as for `COc1cc2c(Nc3ccc(Cl)c(Cl)c3F)ncnc2cc1OCC1C[C@@H]2CN(C)C[C@@H]2C1` (stereo not given in full), -86.1% (active) and -71.9% (active).
As for `CC(C)CCC[C@@H](C)[C@H]1CC[C@H]2[C@@H]3CC=C4c5sc(Nc6cc(C(F)(F)F)cc(C(F)(F)F)c6)nc5CC[C@]4(C)[C@H]3CC[C@]12C`, the growth was 105% (inactive).
Regarding `COc1ccc(C(=O)c2cc(F)c(F)c(OC)c2F)cc1OC(=O)CCl`, the growth was 61.3% (inactive).
In the case of `Nc1n[nH]c2cccc(C#Cc3cccc(C(=O)Nc4cc(C(F)(F)F)cc(C(F)(F)F)c4)c3)c12` it was 87.5% (inactive); in that of `COc1cc(C(=C2O[C@@H]([C@H]3COC(C)(C)O3)[C@H]3OC(C)(C)O[C@@H]23)c2cc(OC)c(OC)c(OC)c2)cc(OC)c1OC`, 106% (inactive); in that of `CNc1ccc(NC)c2c1C(=O)c1ccccc1C2=O`, -7.38% (active).
As to `CCCCc1ccc(NS(=O)(=O)c2cc3c4c(c2)CCN4C(=O)CC3)cc1`, the growth was -25.9% (active).
In the case of `CCOC(=O)CCC(NC(=O)c1ccc(N)cc1)C(=O)OCC` (stereo not given) it was 102% (inactive); in that of `COc1cc(-c2cc(-c3cc4c([nH]c5ccccc54)c(-c4cc(OC)c(OC)c(OC)c4)n3)cc(-c3ccccc3)n2)cc(OC)c1OC`, 8.91% (active).
For `Cc1nc(Nc2ncc(C(=O)Nc3c(C)cccc3Cl)s2)cc(N2CCN(CCO)CC2)n1`, the growth was -4.35% (active) and -2.22% (active).
As for `O=c1[nH]c(-c2ccc(Cl)cc2)nc2sc3c(c12)CCCC3`, the figure is 82.2% (inactive).
As for `Cc1ccc(S(=O)(=O)OC[C@@]2(C)CC[C@]3(C)CC[C@]4(C)C(=CC[C@@H]5[C@@]6(C)CCCNC(C)(C)[C@@H]6CC[C@]54C)[C@@H]3C2)cc1`, the figure is -85.5% (active); as for `CCN(CC)CCNc1ccc([N+](=O)[O-])c2sc3ccccc3c(=O)c12`, 1.4% (active); as for `O=C(NC1CCCCC1)c1ccc(Nc2ncnc3c2cnn3-c2ccccc2)cc1`, 76.1% (inactive).
As for `O=S(=O)(O)c1ccc2cc(O)ccc2c1`, the figure is 101% (inactive); as for `COc1ccc2nccc(Cl)c2c1`, 100% (inactive); as for `COc1c(Cl)cc(Cl)cc1Cl`, 110% (inactive).
Consider `Nc1ncnc2c1c(-c1cccc(OCc3ccccc3)c1)cn2C1CC(CN2CCC2)C1` (stereo not given), for which the growth is -12.3% (active).
Take `COc1cc(C2C=C(C)N=C3SC=CN32)cc(OC)c1OC` (stereo not given): the growth is 97.5% (inactive).
As for `Oc1ccc(-c2nn(-c3ccccc3)cc2-c2nc3ccccc3s2)cc1`, the figure is 90.1% (inactive).
